Sampled rows, rich in hits. Any-hit rate of the full collection: about 11%.
HPGD inh: blocks human HPGD enzyme activity | purified HPGD, NADH fluorescence kinetic, PGE2 substrate | 4.3% of 150,000 active | AID 894 | P15428 | Potency, µM, for the others: at the highest dose activity change, negative = inhibition, usual class: inhibitors; also: potency is read from the fitted curve at half-maximal effect
Target sequence (P15428 whole entry, looked up): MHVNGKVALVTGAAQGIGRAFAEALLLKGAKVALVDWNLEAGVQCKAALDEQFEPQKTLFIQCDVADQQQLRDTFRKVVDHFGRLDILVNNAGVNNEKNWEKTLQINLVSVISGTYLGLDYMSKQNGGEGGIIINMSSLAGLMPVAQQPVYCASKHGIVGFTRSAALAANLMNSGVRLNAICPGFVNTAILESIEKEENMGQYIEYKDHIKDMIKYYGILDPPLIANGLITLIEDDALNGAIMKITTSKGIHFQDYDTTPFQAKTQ
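20 nM HPGD preincubated 15 min at room temperature with compound in 50 mM Tris-HCl pH 8, 0.01% Tween 20. Started with 1 mM NAD+ and 30 uM prostaglandin E2; NADH fluorescence (360/450 nm) read 5 times over 30-s intervals, last minus first.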
ALDH1A1 block: inhibitors of human aldehyde dehydrogenase 1A1; Purified ALDH1A1, NADH fluorescence, propionaldehyde substrate; Potency, µM (titrated, usually from 75.3 µM), for the others: at the top dose activity, negative = inhibition, actives largely listed as inhibitors; AID 1030; P00352; 7.3% of 220,000 active;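 also: potency is read from the fitted curve at half-maximal effect; plate controls were no enzyme wells and a reference inhibitor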
PNC inhibitor: inhibitors of perinucleolar compartment assembly | PC3M PTB-GFP, PNC prevalence imaging, 16 h; active compounds read low | activity change (PNC), negative = inhibition, % at 10 µM | 3.1% of 140,000 active | AID 2417;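 active = readout at or below -70, meaning at least 70% loss of cells showing the perinucleolar compartment, a nuclear body marking cancer cells; inconclusive = readout between -30 and a set limit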;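 also: plate controls were DMSO wells for no effect and camptothecin positive control wells for full effect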
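PC3M cells stably expressing PTB-GFP, 750–1000 cells/well, treated 16 h at 37 °C with compound (23 nl of library stock), in duplicate. After paraformaldehyde fixation and Hoechst stain, imaged at 20x; PNC prevalence scored by image analysis.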
Numbers without * were called inactive; ! = a repeat was not active. Unless noted, calls follow the shape of the dose curve; as a rule, active = well fitted inhibition curve with a large enough effect (not every such curve was filed as active); inconclusive = small, poorly fitted or top-dose-only effect, or another doubt; inactive = no such curve, though single readings can be large or run the other way. Unless noted, % is scaled to controls: 0 for no effect and ±100 for the full control effect.

How did O=C(O)c1ccc(Cl)c(Cl)c1 do in these assays?
HPGD inh: -8%; ALDH1A1 block: 3%

How did CCOC(=O)c1cnc(-n2nc(C)cc2C)nc1Nc1ccc(O)cc1 do in these assays?
ALDH1A1 block: 12%

Results for Cc1cc(Cl)ccc1OCC(=O)N1CCN(c2ncccn2)CC1 ?
ALDH1A1 block: -11%

What do the screens show for `CC(C)=NNc1nc(-c2ccc(N3C(=O)CCC3=O)cc2)cs1`?
ALDH1A1 block: 11µM*

What do the screens show for `Cc1cccc(NCC(=O)N/N=C/c2ccc(Br)cc2)c1`?
ALDH1A1 block: 1%

How did COc1ccccc1N(CC(O)Cn1ccnc1C)S(=O)(=O)c1ccc(C)cc1 (stereo unspecified) do in these assays?
ALDH1A1 block: -7%

How did O=C1CCCc2c1cc(C(=O)NCc1ccco1)c(=O)n2-c1ccccc1 do in these assays?
ALDH1A1 block: 0%; PNC inhibitor: -12

Results for Cn1c(=O)[nH]c(=O)c2[nH]c(N(Cc3ccccc3)Cc3ccccc3)nc21 ?
HPGD inh: -14%; ALDH1A1 block: -10%; PNC inhibitor: 4

What do the screens show for `Fc1ccc(N2CCN(C(c3cccs3)c3nnnn3C3CCCC3)CC2)cc1` (stereo unspecified)?
HPGD inh: -18%; ALDH1A1 block: 0%; PNC inhibitor: -8

Results for Cc1ncoc1C(=O)N1CCCC(C(=O)c2ccc(C(F)(F)F)cc2)C1 (stereo unspecified) ?
ALDH1A1 block: 16µM*

How did Cc1noc(C)c1CSc1ncnc2ccccc12 do in these assays?
HPGD inh: -27%; ALDH1A1 block: -12%; PNC inhibitor: inconclusive

How did Cc1cccc(-n2cc(-c3ccc([N+](=O)[O-])cc3)[nH]c2=S)c1 do in these assays?
HPGD inh: -17%; ALDH1A1 block: -1%; PNC inhibitor: -29

What do the screens show for `CCn1c(C)cc(/C=C2\NC(=O)N(CC(=O)Nc3cccc(C)c3)C2=O)c1C`?
HPGD inh: inconclusive; ALDH1A1 block: inconclusive; PNC inhibitor: 0

How did CCOc1cc(/C=C2/COc3ccccc3C2=O)ccc1OCC(=O)N(C)C do in these assays?
ALDH1A1 block: -16%

How did COc1ccc(-c2cc(C(=O)O)no2)cc1 do in these assays?
HPGD inh: 14µM*; ALDH1A1 block: 0.45µM*

How did N#Cc1cccc(-c2cn(S(=O)(=O)c3ccc(Cl)cc3)nc2N)c1 do in these assays?
HPGD inh: -18%; ALDH1A1 block: -2%; PNC inhibitor: -26

Results for CNC(=S)Nc1cc(C(F)(F)F)ccc1Cl ?
HPGD inh: -7%; ALDH1A1 block: 4%; PNC inhibitor: -86*

Results for COc1cc(COc2cc(N)c(Cl)cc2C(=O)CCC2CCN(CCNS(C)(=O)=O)CC2)cc(OC)c1 ?
HPGD inh: -2%; ALDH1A1 block: -12%

Results for Cc1cc(C)nc(N(C#N)CC(=O)c2ccccc2)n1 ?
HPGD inh: -28%; ALDH1A1 block: 28µM*; PNC inhibitor: 36

How did Cc1csc(=N)n1CC(=O)N1CCc2ccccc21 do in these assays?
HPGD inh: -4%; ALDH1A1 block: 25µM*; PNC inhibitor: -15

How did N#Cc1cccc(NC(=O)N2CC3(CCN(C(=O)c4ccco4)CC3)C2)c1 do in these assays?
HPGD inh: -2%; ALDH1A1 block: 9.5µM*

Results for Cn1c(=O)[nH]c(=O)c2c1nc(N1CCCCCC1)n2CCCSc1nnnn1-c1ccccc1 ?
HPGD inh: -28%; ALDH1A1 block: 2.5µM*; PNC inhibitor: 5

Results for Cc1ccc(-c2nc3ccccc3[nH]2)cc1NC(=S)NC(=O)c1ccccc1Br ?
HPGD inh: -15%; ALDH1A1 block: 28µM*; PNC inhibitor: 34

What do the screens show for `O=C1OC(/C=C/c2ccc(Cl)cc2)=NC/1=C/c1ccco1`?
HPGD inh: -10%; ALDH1A1 block: 2µM*; PNC inhibitor: -30

How did O=C(OCc1ccc2c(c1)OCO2)c1cccc(S(=O)(=O)N2CCCCC2)c1 do in these assays?
HPGD inh: inconclusive; ALDH1A1 block: 7.1µM*; PNC inhibitor: -29

What do the screens show for `CC(CCc1ccccc1)NC(=O)C1CCN(S(=O)(=O)N2CCOCC2)CC1` (stereo unspecified)?
HPGD inh: -10%; ALDH1A1 block: inconclusive; PNC inhibitor: 22

What do the screens show for `CCOc1ccc(N2CC(C(=O)OCC(=O)NCc3ccccc3)CC2=O)cc1` (stereo unspecified)?
HPGD inh: -9%; ALDH1A1 block: -3%; PNC inhibitor: -11

What do the screens show for `CC1=C/C(=C\c2ccc3c(c2)OCO3)C(=O)S1`?
HPGD inh: -20%; ALDH1A1 block: inconclusive; PNC inhibitor: -85*

Results for O=C(Cc1ccc(Cl)cc1)N/N=C/c1ccncc1 ?
ALDH1A1 block: 5%

How did CC(/C=C/c1ccc2c(c1)OCO2)=N/NC(=O)c1cccnc1 do in these assays?
HPGD inh: -12%; ALDH1A1 block: -1%; PNC inhibitor: 34

What do the screens show for `CC(C)n1nnnc1-c1cc(Cl)cc(Cl)c1`?
HPGD inh: -1%; ALDH1A1 block: 6%; PNC inhibitor: 42

How did CC/C(=N\n1nnnc1Nc1ccccc1)c1ccccc1 do in these assays?
HPGD inh: -13%; ALDH1A1 block: -4%; PNC inhibitor: -100*

Screens (PubChem)
